An excerpt weighted towards active compounds, which were near 8.6% of everything screened.
Lassa entry – blocks Lassa virus binding or cell entry | hit rate 4.1% among 18,000 | Lassa virus pseudotyped entry inhibition, cell-based qHTS | AID 720533 | Potency, µM (titrated, usually from 49.2 µM), without a hit: at the highest dose activity change, negative = inhibition, actives largely listed as inhibitors
MARV entry inh – Marburg virus entry inhibition; hit rate 6.5% among 18,000; Marburg virus pseudotype entry/binding inhibition, cell-based; AID 720532; Potency, µM (top dose mostly 49.2 µM), for inactives: at the top dose activity change, negative = inhibition, hits mostly inhibitors
Numbers without * were called inactive; ? = inconclusive; / = no result shown; ! = a repeat was not active; [ ] = dose if it differs, or a comment. Calls come from the whole dose curve; tested in HEK293 cells. % is set by controls: 0 for no effect and ±100 for the full control effect; potency is the fitted concentration of half-maximal effect.

SMILES	Lassa entry	MARV entry inh
CCCCc1oc2ccccc2c1C(=O)c1cc(I)c(OCCN(CC)CC)c(I)c1	/	20µM*
COc1cc2c(cc1OC)[C@@H]1O[C@](c3ccsc3)(C2)Oc2cc(C)n(Cc3ccccc3)c(=O)c21	5%[8.59 µM]	?
C[C@@H]1[C@H](O)[C@@H](C)/C=C/C=C/CC/C=C/C=C/C=C/C=C/[C@H](O[C@H]2O[C@@H](C)[C@H](O)[C@@H](N)[C@H]2O)CC2O[C@](O)(C[C@@H](O)[C@H](O)CC[C@@H](O)C[C@@H](O)C[C@@H](O)CC(=O)O[C@H]1C)C[C@H](O)[C@H]2C(=O)O	-22%	-35%
CC=CC1=CC2=CC(=O)C(C)(OC(=O)c3c(C)cc(O)cc3O)C(=O)C2=CO1 (centres undefined)	/	-2%[8.59 µM]
Nc1ccccc1S(=O)(=O)Nc1cccc2cccnc12	18µM*	7.1µM*
CN1CCCC(n2nc(Cc3ccc(Cl)cc3)c3ccccc3c2=O)CC1 (centres undefined)	?	7.9µM*
O=C(c1cccs1)N1C[C@@H](n2cc(C3CC3)nn2)[C@@H](O)C[C@@H]1c1ccc(Cl)cc1	-19%	-11%
C=CCN1C(=O)[C@]2(OCCC=C[C@H]2C)c2c(Br)cccc21	-1%[8.59 µM]	54%[8.59 µM]
CC(CCN1CCCc2nc(C)c(C)cc21)=NO[C@H](C)c1cn([C@H](CO)Cc2ccccc2)nn1	1%[8.59 µM]	?
CC(=O)C1=C(C)N(Cc2ccccc2)C(=O)NC1c1ccco1 (centres undefined)	/	2%[8.59 µM]
CC(C)/C(O)=C1/C(=O)OC(c2ccoc2)[C@@]2(C)C(O)C(O)[C@@]34OC5(C)OC67CC(C)(C(O)[C@@]6(O)C(O)[C@@]3(O5)C12)C(CC(=O)O)[C@@]74C (some centres undefined)	-3%	-3%
C/C1=C2N=C(/C=C3N=C(/C(C)=C4\[N-][C@@](C)([C@@H]5N=C1[C@](C)(CCC(=O)NCC(C)OP(=O)(O)O[C@H]1[C@@H](O)[C@@H](n6cnc7cc(C)c(C)cc76)O[C@@H]1CO)[C@H]5CC(N)=O)[C@@](C)(CC(N)=O)[C@@H]4CCC(N)=O)[C@@](C)(CC(N)=O)[C@@H]\3CCC(N)=O)C(C)(C)[C@@H]/2CCC(N)=O.CC(=O)O.[Co] (some centres undefined)	3.2µM*	2.8µM*
C[C@H]1CN(c2ccc(Br)cc2)C(=O)[C@H]1CC(=O)Nc1ccc(Br)cc1	14%	?
Cc1cc(-c2ccccn2)cc(C)c1C=Cc1cncc(-c2nn[nH]n2)c1	38%	-21%
C[C@H]1C[C@@H](C)O[C@@]2(C1)C(=O)Nc1ccccc12	5%[8.59 µM]	5%[8.59 µM]
COc1ccc(C=C2c3ccccc3C(=O)c3ccccc32)cc1O	?	1µM*
O=C(O)CCc1nc2ccccc2[nH]1	-11%	-4%
COC(=O)CC=C[C@@H](C)[C@@H](C=NOC[C@@H](O)COCc1ccco1)OC	3%[8.59 µM]	-14%[8.59 µM]
CC1(C)CN(Cc2ccccc2)C(=O)[C@@H]1CC(=O)Nc1ccccc1	/	16%
CN(C)CCCN1c2ccccc2Sc2ccccc21	?	7.1µM*
OCCO[C@@H]1[C@@H](O)[C@H](O)[C@@H](CO)O[C@@H]1O	-16%	-1%
OC[C@H]1O[C@@H](n2cnc3c(=S)nc[nH]c32)[C@H](O)[C@@H]1O	6.3µM*	7.9µM*
CCS(=O)(=O)c1ccc(OC)c(Nc2ncc(-c3cccc(-c4ccccc4F)c3)o2)c1	/	-74%
CCN1C(=O)NC(c2ccco2)C(C(=O)OC)=C1C (centres undefined)	-20%[8.59 µM]	5%[8.59 µM]
CCN1C(=NCc2cccc(C(F)(F)F)c2)NC(c2ccccc2)C(C(=O)OC)=C1C (centres undefined)	5%[8.59 µM]	?
SMILES	Lassa entry	MARV entry inh
CS(=O)(=O)Nc1ccccn1	11%	29%
CN(c1ccc(NC(=O)Nc2c(Cl)cccc2Cl)cc1)c1ccnc(Nc2cccc(CS(C)(=O)=O)c2)n1	-48%	-44%
CN(C)CCOC(=O)COc1ccc(Cl)cc1	-3%	-11%
C=COC[C@H]1CN2[C@H](c3ccc(Br)cc3)[C@H](C)CC[C@H]2C(=O)O1	1%[8.59 µM]	-1%[8.59 µM]
O=c1cc(-c2ccccc2Cl)oc2c(NS(=O)(=O)c3cc(Cl)cc(Cl)c3O)ccc(O)c12	10µM*	?
COC(=O)[C@H](Cc1ccccc1)NC(=O)[C@@H](N)CC(=O)O	3%	22%
Cc1[nH]c(/C=C2/C(=O)Nc3ccc(S(=O)(=O)Cc4c(Cl)cccc4Cl)cc32)c(C)c1C(=O)N1CCCC1CN1CCCC1 (centres undefined)	-4%	14µM*
COc1cc2c(cc1OC)[C@@H]1O[C@](c3ccsc3)(C2)Oc2cc(-c3ccccc3)oc(=O)c21	17%[8.59 µM]	?
COc1cccc2c1C(=O)c1c(O)c3c(c(O)c1C2=O)C[C@@](O)(C(C)=O)C[C@@H]3O[C@H]1C[C@H](N)[C@H](O)[C@H](C)O1	35µM*!	?
COc1cccc2c1[C@H](C=Cc1ccccc1)[C@@H]([C@H](O)CN=[N+]=[N-])OC2	-18%[8.59 µM]	-5%[8.59 µM]
CC(C)OC(=O)c1cn(Cc2c(F)cccc2F)c2sc(-c3ccc(NC(=O)C(C)C)cc3)c(CN(C)Cc3ccccc3)c2c1=O	16µM*	2.5µM*
COC(=O)[C@H]1[C@H](C)[C@@]2(O)c3ccccc3N(C)[C@@]1(C)[C@H]2O	-14%[8.59 µM]	-25%[8.59 µM]
O=C1C2CC=CCC2C(=O)N1SC(Cl)(Cl)Cl (centres undefined)	10µM*	?
COCc1cc2cc3c(cc2c2c(C(=O)OC)c(C(=O)OC)c(C(=O)OC(C)(C)C)n12)OCO3	/	-27%[8.59 µM]
CCOC(=O)OC[C@H]1O[C@H](C#Cc2ccccc2)C=C[C@H]1OC(=O)OCC	-10%[8.59 µM]	-16%[8.59 µM]
CC#CCN1C(=O)NC(c2ccccc2)C(C#N)=C1C (centres undefined)	-18%[8.59 µM]	23%[8.59 µM]
CSC[C@H]1CN(c2ccc(Br)cc2)C(=O)[C@H]1CC(=O)Nc1ccccc1	?	-29%
Cc1ccc(CN2[C@@H](C)[C@@H](C)Oc3c(Cl)cccc3[S+]2(=O)[O-])cc1	-7%	14%

High-throughput results (PubChem BioAssay)
